Results filed as inconclusive are left out. Activity calls are given as the source filed them. How the source made its calls, unless noted: active means hit-call score of the fitted dose curve at least 0.9, where 1 is the maximum; inactive means score below 0.9.
Assays:
[1] = ATG_CRE_CIS: Attagene CIS-FACTORIAL HepG2 Assay for human cAMP Responsive Element (CRE) binding protein 3 (AID 2282926); conditions: HepG2 CRE cis-reporter, Attagene multiplexed mRNA; actives raise or lower the signal
How it was run: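 Transfected HepG2 were treated for 24 hours, then RNA was extracted and reporter cDNA amplified with sequence-specific primers. Labelled fragments were separated by capillary electrophoresis, and the CRE signal was fitted bidirectionally with DMSO as baseline.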

[2] = molecular target: Transcription factor E2F1 (Homo sapiens) (UniProt Q01094); test: ATG_E2F_CIS: Attagene CIS-FACTORIAL HepG2 Assay for human E2F Transcription Factor 1 (AID 2282935); conditions: HepG2 Attagene cis-reporter, E2F reporter RNA transcripts; actives raise or lower the signal
How it was run: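 Cis-element reporter mRNA induction in transiently transfected HepG2, 24 h exposure. Activity fitted in both directions relative to DMSO negative control.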

[3] = ATG_M_19_CIS: Attagene CIS-FACTORIAL HepG2 Assay for M19 Transcription Factor (Internal Marker) (AID 2282939); conditions: HepG2 Attagene CIS-FACTORIAL M19 internal marker reporter; actives raise or lower the signal
How it was run: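 Signals come from fluorescence of labelled reporter-specific PCR fragments resolved by capillary electrophoresis, following 24 h treatment of HepG2 cells transfected with cis-promoter reporter units; activity was fitted in both directions relative to DMSO.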

[4] = molecular target: Hypoxia-inducible factor 1-alpha (Homo sapiens) (UniProt Q16665); test: ATG_HIF1a_CIS: Attagene CIS-FACTORIAL HepG2 Assay for human Hypoxia Inducible Factor 1 (HIF1A) (AID 2282951); conditions: HepG2 Attagene cis-factorial HIF1a reporter transcription; actives raise or lower the signal
How it was run: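 RT-PCR/capillary electrophoresis fluorescence readout of reporter transcripts from endogenous-TF-driven cis elements in transfected HepG2 cells, 24 h exposure; activity fitted in both directions against DMSO controls.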

[5] = molecular target: Heat shock factor protein 1 (Homo sapiens) (UniProt Q00613); test: ATG_HSE_CIS: Attagene CIS-FACTORIAL HepG2 Assay for human Heat Shock Transcription Factor 1 (HSE) (AID 2282953); conditions: HepG2 HSE cis-reporter, Attagene RNA transcription; actives raise or lower the signal
How it was run: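 Endogenous transcription factor activity captured via cis-promoter reporter units transfected into HepG2; treatment lasted 24 h. Fluorescence intensity of reporter fragments analysed with bidirectional curve fitting, DMSO baseline.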

[6] = molecular target: Paired box protein Pax-6 (Homo sapiens) (UniProt P26367); test: ATG_Pax6_CIS: Attagene CIS-FACTORIAL HepG2 Assay for human Paired Box 6 (PAX6) (AID 2282956); conditions: HepG2 CIS-FACTORIAL PAX6 reporter transcription, RNA readout; actives raise or lower the signal
How it was run: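 HepG2 cells transiently transfected with multiplexed cis-promoter reporter units (endogenous TF activity) were dosed for 24 h. Reporter mRNA was quantified by RT-PCR, 6-FAM labeling, HpaI digestion and capillary electrophoresis; bidirectional fitting versus DMSO baseline.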

[7] = ATG_RORE_CIS: Attagene CIS-FACTORIAL HepG2 Assay for human RAR-related Orphan Receptor Element (RORE) (AID 2282959); conditions: HepG2 Attagene cis-factorial RORE reporter, mRNA; actives raise or lower the signal
How it was run: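 Readout: fluorescent reporter mRNA by RT-PCR plus capillary electrophoresis, 24 h after dosing transfected HepG2 cells. Endogenous transcription factor activity on a cis promoter element is measured. Gain or loss of signal fitted against DMSO.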

[8] = ATG_TA_CIS: Attagene CIS-FACTORIAL HepG2 Assay for human TA Basal Promoter (AID 2282964); conditions: HepG2 Attagene CIS-factorial TA basal promoter reporter; actives raise or lower the signal
How it was run: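 Fluorescence from labelled RT-PCR reporter fragments, separated by capillary electrophoresis, gives the signal. Cells: HepG2 transiently carrying multiple reporter units, 24 h chemical dosing. Gain or loss relative to DMSO.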

[9] = ATG_TAL_CIS: Attagene CIS-FACTORIAL HepG2 Assay for human TAL Basal Promoter (AID 2282966); conditions: HepG2 Attagene cis-factorial TAL promoter reporter; actives raise or lower the signal;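 further: background control endpoint measuring basal TAL promoter reporter mRNA not a specific factor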
How it was run: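 Steps: transfect HepG2 with multiple reporter transcription units; dose 24 h; isolate RNA, reverse-transcribe, PCR-amplify, label with 6-FAM, digest with HpaI; resolve by capillary electrophoresis. Bidirectional fitting against DMSO baseline.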

[10] = ATG_VDRE_CIS: Attagene CIS-FACTORIAL HepG2 Assay for human Vitamin D Receptor Element (VDRE) (AID 2282968); conditions: HepG2 VDRE cis-reporter transcription, actives raise or lower the signal
How it was run: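 Reporter mRNA induction, quantified by capillary electrophoresis of fluorescently labelled RT-PCR products, was read 24 h after dosing HepG2 cells carrying transiently transfected cis-regulated reporter units; gain or loss relative to DMSO.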

[11] = ATG_M_32_TRANS: Attagene TRANS-FACTORIAL HepG2 Assay for M32 Transcription Factor (Internal Marker) (AID 2282984; active means hit-call score of the fitted dose curve at least 0.9, where 1 is the maximum;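 further: transcript level of a background control reporter unit measured by RT-PCR and capillary electrophoresis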); conditions: HepG2 Attagene TRANS M32 internal marker reporter
How it was run: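 Measures reporter mRNA induction in human HepG2 liver cells after 24 h chemical treatment. Transcripts from transiently transfected GAL4-UAS reporter units are amplified, fluorescently labelled and sized by capillary electrophoresis; gain of signal relative to DMSO.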

[12] = molecular target: Transcriptional activator Myb (Homo sapiens) (UniProt P10242); test: ATG_Myb_CIS: Attagene CIS-FACTORIAL HepG2 Assay for human Myeloblastosis (Myb) Proto-Oncogene Transcription Factor (AID 2282986); conditions: HepG2 Attagene CIS-FACTORIAL Myb reporter transcription; actives raise or lower the signal
How it was run: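 HepG2, transient MRTU transfection (cis-element promoters, endogenous TF activity), 24 h compound exposure. Readout: reporter mRNA via RT-PCR, 6-FAM labeling, HpaI digest, capillary electrophoresis. Gain/loss fit vs DMSO.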

[13] = molecular target: Nuclear respiratory factor 1 (Homo sapiens) (UniProt Q16656); test: ATG_NRF1_CIS: Attagene CIS-FACTORIAL HepG2 Assay for human Nuclear Respiratory Factor 1 (NRF1) Orphan Gene (AID 2282987); conditions: HepG2 NRF1 cis-element reporter, Attagene multiplex; actives raise or lower the signal
How it was run: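 Endogenous NRF1-driven reporter transcription measured in transiently transfected human HepG2 liver cells. Readout: reporter mRNA by RT-PCR and capillary electrophoresis with fluorescence detection, 24 h post-dosing. Gain or loss of signal fitted relative to DMSO baseline.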

[14] = ATG_NFI_CIS: Attagene CIS-FACTORIAL HepG2 Assay for human Nuclear Factor I (NFI) (AID 2282989); conditions: HepG2 cis-regulatory reporter, NFI response element transcription; actives raise or lower the signal
How it was run: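 Cells: human liver HepG2, transiently transfected with promoter-regulated reporter transcription units. Exposure 24 h. Detection: fluorescent RT-PCR products separated by capillary electrophoresis, normalised to DMSO negative control.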

[15] = ATG_NF_kB_CIS: Attagene CIS-FACTORIAL HepG2 Assay for human Nuclear Factor Kappa B (NF-kB) (AID 2282991); conditions: HepG2 Attagene cis-factorial NF-kB reporter mRNA; actives raise or lower the signal
How it was run: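 Read-out: reporter transcript levels quantified by RT-PCR plus capillary electrophoresis of 6-FAM-labelled, HpaI-cut fragments. Transfected HepG2 cells, 24 h compound exposure, endogenous NF-kB-driven cis element; gain or loss scored versus DMSO.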

[16] = ATG_NRF2_ARE_CIS: Attagene CIS-FACTORIAL HepG2 Assay for human Nuclear Factor Erythroid 2 Related Factor 2 (NFR2) response to Antioxidant Response Elements (ARE) (AID 2282992); conditions: HepG2 Attagene ARE/NRF2 reporter, transcription factor activity; actives raise or lower the signal
How it was run: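 HepG2 cells transiently transfected with multiplexed cis-regulated reporter transcription units measure endogenous transcription factor activity. Reporter mRNA at 24 h is quantified by RT-PCR, fluorescent labelling and capillary electrophoresis, with bidirectional fitting relative to DMSO.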

[17] = ATG_Oct_MLP_CIS: Attagene CIS-FACTORIAL HepG2 Assay for human Octamer-Binding Transcription Factor (Oct) (AID 2282993); conditions: HepG2 Attagene cis-factorial Oct reporter, mRNA; actives raise or lower the signal
How it was run: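 HepG2, transient MRTU transfection, cis promoter elements; 24 h dosing; RT-PCR/CE fluorescence read-out of reporter mRNA; fit both directions vs DMSO.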

[18] = molecular target: Cellular tumor antigen p53 (Homo sapiens) (UniProt P04637); test: ATG_p53_CIS: Attagene CIS-FACTORIAL HepG2 Assay for human p53 Transcription Factor (AID 2282994); conditions: HepG2 p53 cis-element reporter, Attagene mRNA; actives raise or lower the signal
How it was run: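 HepG2 cells transiently transfected with multiplexed cis-regulated reporter transcription units read endogenous TF activity. After 24 h compound exposure, reporter mRNA was quantified by RT-PCR, fluorescent labelling, HpaI digestion and capillary electrophoresis; bidirectional fits versus DMSO baseline.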

[19] = molecular target: Peroxisome proliferator-activated receptor gamma (Homo sapiens) (UniProt P37231); test: ATG_PPARg_TRANS: Attagene TRANS-FACTORIAL HepG2 Assay for human Peroxisome Proliferator-activated Receptor-gamma (PPARg) (AID 2283007; active means hit-call score of the fitted dose curve at least 0.9, where 1 is the maximum)
How it was run: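 Read-out: reporter mRNA induction, detected by fluorescence after RT-PCR and capillary electrophoresis. Transiently transfected human HepG2 liver cells carrying a chimeric NR-Gal4 construct were dosed for 24 h; activity was fitted upward relative to DMSO.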

[20] = ATG_TGFb_CIS: Attagene CIS-FACTORIAL HepG2 Assay for human Transforming Growth Factor (TGF) (AID 2282967); conditions: HepG2 Attagene CIS TGFb reporter, mRNA transcription; actives raise or lower the signal
How it was run: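 Bidirectional fitting relative to DMSO gave the endpoint. Underlying data: reporter mRNA from HepG2 cells carrying transiently transfected cis-regulated reporter constructs, harvested 24 h after dosing and analyzed by RT-PCR and capillary electrophoresis.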

Measured: AC50

Hypoxia-inducible factor 1-alpha (Homo sapiens), sequence (Q16665 whole entry, looked up): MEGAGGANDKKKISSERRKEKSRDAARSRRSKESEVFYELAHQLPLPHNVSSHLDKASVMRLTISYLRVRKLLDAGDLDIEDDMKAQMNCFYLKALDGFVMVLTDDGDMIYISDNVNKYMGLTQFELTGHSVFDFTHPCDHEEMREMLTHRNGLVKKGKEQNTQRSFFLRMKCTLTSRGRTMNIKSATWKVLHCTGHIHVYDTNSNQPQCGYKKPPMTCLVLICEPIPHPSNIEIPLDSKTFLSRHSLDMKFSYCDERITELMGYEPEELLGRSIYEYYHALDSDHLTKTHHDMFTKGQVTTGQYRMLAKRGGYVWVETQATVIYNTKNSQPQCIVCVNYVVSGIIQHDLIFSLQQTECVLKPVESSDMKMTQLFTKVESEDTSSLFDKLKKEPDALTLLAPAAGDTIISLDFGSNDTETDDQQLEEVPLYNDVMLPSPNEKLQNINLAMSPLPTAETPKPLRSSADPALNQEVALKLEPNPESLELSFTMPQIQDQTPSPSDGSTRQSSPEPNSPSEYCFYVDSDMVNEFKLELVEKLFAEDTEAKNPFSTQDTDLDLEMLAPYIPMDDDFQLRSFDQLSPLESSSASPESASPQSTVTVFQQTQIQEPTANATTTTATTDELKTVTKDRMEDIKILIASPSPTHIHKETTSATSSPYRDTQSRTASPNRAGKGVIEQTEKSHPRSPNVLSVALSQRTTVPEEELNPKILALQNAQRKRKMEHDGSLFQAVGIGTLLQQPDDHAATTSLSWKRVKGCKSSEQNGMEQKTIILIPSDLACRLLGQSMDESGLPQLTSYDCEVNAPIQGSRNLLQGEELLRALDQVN
Transcriptional activator Myb (Homo sapiens), sequence (P10242 whole entry, looked up): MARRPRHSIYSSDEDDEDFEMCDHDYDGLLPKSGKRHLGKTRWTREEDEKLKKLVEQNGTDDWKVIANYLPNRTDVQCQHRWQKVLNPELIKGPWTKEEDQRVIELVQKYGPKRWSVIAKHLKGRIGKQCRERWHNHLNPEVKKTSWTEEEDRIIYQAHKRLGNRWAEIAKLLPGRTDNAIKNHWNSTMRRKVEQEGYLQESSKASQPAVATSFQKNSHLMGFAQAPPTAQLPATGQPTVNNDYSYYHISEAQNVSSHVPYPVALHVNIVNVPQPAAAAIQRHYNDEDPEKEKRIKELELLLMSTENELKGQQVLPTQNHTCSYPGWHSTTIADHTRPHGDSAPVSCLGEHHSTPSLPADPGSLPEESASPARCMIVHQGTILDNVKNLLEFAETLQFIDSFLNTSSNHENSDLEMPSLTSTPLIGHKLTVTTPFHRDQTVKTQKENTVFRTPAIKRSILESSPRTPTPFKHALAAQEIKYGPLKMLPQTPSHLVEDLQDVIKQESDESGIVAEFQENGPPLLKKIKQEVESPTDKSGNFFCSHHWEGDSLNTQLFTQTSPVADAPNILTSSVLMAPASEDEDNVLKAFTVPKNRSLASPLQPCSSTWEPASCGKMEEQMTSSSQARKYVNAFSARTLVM
Cellular tumor antigen p53 (Homo sapiens), sequence (P04637 whole entry, looked up): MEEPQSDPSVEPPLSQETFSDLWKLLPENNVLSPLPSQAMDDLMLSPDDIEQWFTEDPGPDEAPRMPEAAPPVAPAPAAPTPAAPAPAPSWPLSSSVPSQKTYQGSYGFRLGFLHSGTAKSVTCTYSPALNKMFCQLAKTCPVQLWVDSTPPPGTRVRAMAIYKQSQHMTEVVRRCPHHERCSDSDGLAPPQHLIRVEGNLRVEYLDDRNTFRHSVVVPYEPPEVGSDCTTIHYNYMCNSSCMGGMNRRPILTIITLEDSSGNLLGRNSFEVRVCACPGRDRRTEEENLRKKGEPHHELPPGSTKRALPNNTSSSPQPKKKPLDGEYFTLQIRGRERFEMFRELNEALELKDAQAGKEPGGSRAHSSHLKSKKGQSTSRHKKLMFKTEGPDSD
Paired box protein Pax-6 (Homo sapiens), sequence (P26367 whole entry, looked up): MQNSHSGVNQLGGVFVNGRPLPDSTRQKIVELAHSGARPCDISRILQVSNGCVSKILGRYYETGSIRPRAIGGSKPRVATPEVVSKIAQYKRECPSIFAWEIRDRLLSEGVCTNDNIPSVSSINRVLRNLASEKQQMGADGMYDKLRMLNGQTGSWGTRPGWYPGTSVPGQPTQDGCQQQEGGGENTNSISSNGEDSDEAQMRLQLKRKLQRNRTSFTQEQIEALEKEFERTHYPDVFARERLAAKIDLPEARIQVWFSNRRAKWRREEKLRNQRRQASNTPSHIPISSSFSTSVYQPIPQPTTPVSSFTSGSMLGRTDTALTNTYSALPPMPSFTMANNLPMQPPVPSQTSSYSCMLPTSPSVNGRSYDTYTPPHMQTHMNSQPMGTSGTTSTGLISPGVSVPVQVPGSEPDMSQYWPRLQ
Peroxisome proliferator-activated receptor gamma (Homo sapiens), sequence (P37231 whole entry, looked up, the tested form may be a part): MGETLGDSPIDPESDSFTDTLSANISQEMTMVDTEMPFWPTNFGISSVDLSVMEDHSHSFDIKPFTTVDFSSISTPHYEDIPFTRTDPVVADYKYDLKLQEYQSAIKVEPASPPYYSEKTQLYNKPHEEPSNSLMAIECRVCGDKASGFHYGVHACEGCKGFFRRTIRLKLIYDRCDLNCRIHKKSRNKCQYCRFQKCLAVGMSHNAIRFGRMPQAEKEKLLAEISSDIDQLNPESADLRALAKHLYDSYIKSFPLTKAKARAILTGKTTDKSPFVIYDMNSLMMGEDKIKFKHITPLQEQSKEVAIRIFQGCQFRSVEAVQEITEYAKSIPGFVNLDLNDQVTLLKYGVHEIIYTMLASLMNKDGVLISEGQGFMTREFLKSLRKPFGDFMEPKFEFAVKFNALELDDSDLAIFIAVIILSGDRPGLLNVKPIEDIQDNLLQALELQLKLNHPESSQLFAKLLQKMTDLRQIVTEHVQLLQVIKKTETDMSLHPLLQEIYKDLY
Nuclear respiratory factor 1 (Homo sapiens), sequence (Q16656 whole entry, looked up): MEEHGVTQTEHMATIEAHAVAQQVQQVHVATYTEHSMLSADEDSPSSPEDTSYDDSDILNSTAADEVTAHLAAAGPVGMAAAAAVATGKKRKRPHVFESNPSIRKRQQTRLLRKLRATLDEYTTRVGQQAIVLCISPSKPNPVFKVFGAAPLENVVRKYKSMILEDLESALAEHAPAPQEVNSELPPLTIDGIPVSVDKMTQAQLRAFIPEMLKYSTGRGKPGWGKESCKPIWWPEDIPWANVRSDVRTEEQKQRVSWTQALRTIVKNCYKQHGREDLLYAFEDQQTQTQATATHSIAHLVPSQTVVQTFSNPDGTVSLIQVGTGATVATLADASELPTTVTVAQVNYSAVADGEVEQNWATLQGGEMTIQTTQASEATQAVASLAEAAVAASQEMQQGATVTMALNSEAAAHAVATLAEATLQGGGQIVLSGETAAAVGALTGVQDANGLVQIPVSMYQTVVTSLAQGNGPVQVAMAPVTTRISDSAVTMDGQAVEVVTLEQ
Transcription factor E2F1 (Homo sapiens), sequence (Q01094 whole entry, looked up): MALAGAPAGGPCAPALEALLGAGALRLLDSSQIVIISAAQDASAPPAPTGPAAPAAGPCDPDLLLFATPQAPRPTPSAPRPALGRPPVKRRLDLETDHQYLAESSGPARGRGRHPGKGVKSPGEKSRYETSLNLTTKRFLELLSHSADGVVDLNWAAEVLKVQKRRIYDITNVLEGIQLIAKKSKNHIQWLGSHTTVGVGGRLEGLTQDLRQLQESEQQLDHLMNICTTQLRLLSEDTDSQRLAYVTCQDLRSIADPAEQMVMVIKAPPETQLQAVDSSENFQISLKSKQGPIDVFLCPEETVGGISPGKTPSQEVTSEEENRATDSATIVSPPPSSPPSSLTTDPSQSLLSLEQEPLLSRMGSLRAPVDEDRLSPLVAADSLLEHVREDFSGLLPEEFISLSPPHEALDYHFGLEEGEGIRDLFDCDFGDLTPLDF
Heat shock factor protein 1 (Homo sapiens), sequence (Q00613 whole entry, looked up, the tested form may be a part): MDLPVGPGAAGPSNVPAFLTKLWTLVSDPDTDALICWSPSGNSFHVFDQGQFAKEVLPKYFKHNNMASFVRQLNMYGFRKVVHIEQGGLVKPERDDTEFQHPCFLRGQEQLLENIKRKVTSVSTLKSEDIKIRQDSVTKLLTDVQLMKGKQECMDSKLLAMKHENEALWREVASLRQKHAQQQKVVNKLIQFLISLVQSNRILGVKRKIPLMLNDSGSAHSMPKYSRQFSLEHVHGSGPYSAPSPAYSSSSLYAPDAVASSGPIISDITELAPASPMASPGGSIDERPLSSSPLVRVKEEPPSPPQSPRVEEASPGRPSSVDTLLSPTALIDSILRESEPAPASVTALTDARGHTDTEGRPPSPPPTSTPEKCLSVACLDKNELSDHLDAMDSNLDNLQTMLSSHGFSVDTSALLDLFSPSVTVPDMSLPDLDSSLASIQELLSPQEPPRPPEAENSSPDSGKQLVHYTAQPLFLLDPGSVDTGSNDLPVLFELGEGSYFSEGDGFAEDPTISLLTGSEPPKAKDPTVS

CCCCCCC1CCOC1=O (stereo unspecified)
not listed: [20]
inactive: all other assays above

COc1ccc(CO)cc1
not listed: [3] | [15] | [19] | [20]
inactive: all other assays above

CC1(C)[C@H](C(=O)O[C@H](C#N)c2cccc(Oc3ccccc3)c2)[C@@H]1C=C(Br)Br
active: [20] 56.7 µM | [19] 2.94 µM
not listed: [10] | [11]
inactive: all other assays above

O=c1c2ccccc2c(=O)c2c1cc(Cl)c1[nH]c3c([nH]c12)c(Cl)cc1c(=O)c2ccccc2c(=O)c13
active: [19] 40.5 µM
not listed: [11] | [15] | [17]
inactive: all other assays above

Oc1ccc(C2(c3ccc(O)cc3)c3ccccc3-c3ccccc32)cc1
inactive: [9] | [20] | [11] | [12] | [15] | [16] | [19]
active: [1] 8.42 µM | [2] 19.8 µM | [4] 11.1 µM | [5] 17.5 µM | [6] 14.9 µM | [7] 18.6 µM | [8] 17.2 µM | [10] 5 µM | [13] 19.1 µM | [14] 17.6 µM | [17] 9.82 µM | [18] 17.2 µM

C#CC1(O)CCCCC1
not listed: [6] | [10] | [19]
inactive: all other assays above

O=[N+]([O-])O.O=[N+]([O-])O.[Cd]
active: [1] 1.98 µM | [5] 1.42 µM | [6] 1.79 µM | [13] 4.62 µM | [14] 2.18 µM | [16] 4.12 µM | [17] 1.16 µM
not listed: [7] | [10] | [15] | [18] | [20]
inactive: all other assays above

Oc1cc(Cl)ccc1Cl
not listed: [6] | [20]
inactive: all other assays above

CCc1cc(C)cc(CC)c1-c1c(OC(=O)C(C)(C)C)n2n(c1=O)CCOCC2
not listed: [2]
inactive: all other assays above

C=Cc1cccc(CCl)c1
active: [16] 22.4 µM | [17] 46.2 µM
not listed: [10] | [19]
inactive: all other assays above

CN1C(=O)CCS(=O)(=O)C1c1ccc(Cl)cc1 (stereo unspecified)
not listed: [4] | [8] | [18] | [19]
inactive: all other assays above

O=C(CCN1CC1)OCC(CO)(COC(=O)CCN1CC1)COC(=O)CCN1CC1
not listed: [10] | [11]
inactive: all other assays above

Cc1ccccc1CCl
not listed: [20]
inactive: all other assays above

C[C@]12CC[C@H](O)C[C@H]1CC[C@@H]1[C@@H]2C[C@@H](O)[C@]2(C)[C@@H](C3=CC(=O)OC3)CC[C@]12O
inactive: [2] | [7] | [20] | [11] | [15] | [16] | [18]
active: [1] 3.11 µM | [5] 2.96 µM | [6] 0.513 µM | [9] 60.9 µM | [10] 2.08 µM | [12] 5.88 µM | [13] 5.24 µM | [14] 2.61 µM | [17] 2.08 µM | [19] 1.87 µM

CC(C)(Cl)Cl
not listed: [7] | [20]
inactive: all other assays above

CNC(=N[N+](=O)[O-])NCC1CCOC1 (stereo unspecified)
not listed: [17] | [19] | [20]
inactive: all other assays above
